# Tested on: Plasmodium falciparum
# Assay: GSK_TCMDC: Inhibition of Plasmodium falciparum 3D7 in whole red blood cells, using parasite LDH activity as an index of growth. Test compounds present at 2uM
# Assay type: functional
row,SMILES,Inhibition
1,CCNc1cc(C(=O)N[C@@H](Cc2ccccc2)[C@H](O)CNC(C)CCCC(C)C)cc(N2CCCS2(=O)=O)c1.O=CO (stereo partly drawn),99%
2,Cn1ccnc1CCC(=O)Nc1ccc(Cl)cc1C(=O)Nc1ccc(Cl)cc1,92%
3,COCCNCc1ccc(-c2cccc(CN(C(=O)NCCc3ccccc3)C3CCN(Cc4ccccc4)CC3)c2)cc1.O=C(O)C(F)(F)F,88%
4,Br.C=CCc1cccc(C)c1OCCCON1C(=N)N=C(N)NC1(C)C,94%
5,CN(C)CC(=O)Nc1cccc(Nc2nccc(NCC(O)c3ccccc3)n2)c1 (stereo not drawn),100%
6,Cn1nc(-c2ccccc2F)c2cc(C(=O)NC3CCN(Cc4ccccc4)CC3)sc21,97%
7,CC(=O)N1CCN(c2ccc(NC(=O)c3oc(-c4ccccc4)nc3C(F)(F)F)cn2)CC1,92%
8,O=C(Nc1cccc(CN2CCCN(Cc3ccc(O)cc3)CC2)c1)c1cccc(F)c1.O=C(O)C(F)(F)F,92%
9,O=C(C=Cc1ccc(Cl)c(Cl)c1)NCCCCCN1CCC(CCNC(=O)c2cccc3ccccc23)CC1,85%
10,Cc1cc2cc(/C=C/C(=O)NC3CCC(CCN4CCc5ccc(C#N)cc5CC4)CC3)ccc2[nH]1.Cl (stereo not drawn),85%
11,Cc1nc(-c2ccncc2)sc1C(=O)Nc1ccc(Cl)cc1C(=O)Nc1ccc(Cl)cc1,98%
12,Cc1c(C)n(C2CCCC2)c2ncnc(OC3CCN(CC(=O)NC4CC4)CC3)c12,95%
13,COc1cc(C)ccc1N1CCN(CCCCNC(=O)c2ccc(NC(=O)c3ccc(Cl)cc3)cc2)CC1,99%
